Screens (PubChem BioAssay)
The list is not random: actives were taken first. Their share in the collection is about 19%.
HT1080 IDH1KD tx: HT-1080 IDH1 knockdown cell toxicity (counter line). HT-1080 IDH1 knockdown viability, ATP luminescence, 48 h. Potency, µM (series often up to 46.1 µM), actives largely listed as cytotoxic. 2% of 360,000 active
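IDH1KD HT-1080 cells, 750/well, RPMI + 5% FBS; compound pinned after 2 h settling; 48 h, 37 °C; CellTiter-Glo luminescence; % activity normalised to DMSO and no-cell wells; curves fitted, classed by r2 and efficacy.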
IL-1B inflam inh: inflammasome signaling inhibition, IL-1 beta readout; activity change, % at 57.5 µM; 4.7% of 360,000 active; THP-1 LPS/ATP IL-1B secretion, AlphaLISA, 16 h; hits give low values; in the data active = activity change below about -50%; inconclusive = mostly about -30% to -49%
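THP-1 cells pretreated 1 hr with compounds (up to 57.5 uM final), then stimulated with LPS (250 ng/mL final) plus ATP (1.25 mM final); secreted IL-1B measured by AlphaLISA after 16 hr, decreased signal indicating inhibition.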
TDP1 cell CPT: growth inhibition of DT40 Tdp1-/-;hTDP1 cells with camptothecin (screen for TDP1 inhibitors) | chicken DT40 Tdp1-/-;hTDP1 cells + 20 nM CPT, ATP luminescence, 48 h | Potency, µM (top dose mostly 46.2 µM), usual class: inhibitors | AID 686979 | 12% of 420,000 active; also: nearly all actives have a fitted effect of over 55% in size
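Cell growth measured by CellTiter-Glo luminescence after a minimum 48 h, 37 C compound exposure with 20 nM CPT in Tdp1-knockout DT40 cells stably expressing hTDP1, seeded 400/well; qHTS titration format.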
TDP1 cell noCPT: qHTS for Inhibitors of human tyrosyl-DNA phosphodiesterase 1 (TDP1): qHTS in cells in absence of CPT | 15% of 420,000 active | Potency, µM (titrated, usually from 46.2 µM), usual class: inhibitors | DT40 Tdp1-/- hTDP1 cells, no CPT, ATP luminescence, 48 h; also: nearly all actives have a fitted effect of over 55% in size
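Seeded 400 DT40-hTDP1 cells/well (vehicle DMSO, no 20 nM CPT); pinned compounds; ≥48 hr at 37 °C; CellTiter-Glo luminescence as viability measure.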
HT1080-NT tox: kills 2HG-producing HT-1080-NT fibrosarcoma cells | Potency, µM (top dose mostly 46.1 µM), usual class: cytotoxic | 1.6% of 360,000 active | AID 686970 | HT-1080-NT fibrosarcoma viability, CellTiter-Glo ATP luminescence, 48 h;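 also: NT is the 2HG producing partner of a matched IDH1 knockdown line; nearly all actives have a fitted effect of over 55% in size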
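750 cells/well, RPMI + 5% FBS; 2 h settle, compound pin-transfer, 48 h at 37 degrees C. CellTiter-Glo 10 min RT, luminescence. Normalized to DMSO and media-only wells.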
A number is an active result; . = inactive; ? = inconclusive; / = not tested or not shown. Unless noted, calls follow the shape of the dose curve; as a rule, active = well fitted curve in the direction sought with a large enough effect; inconclusive = small, poorly fitted or top-dose-only effect, or another doubt; inactive = no such curve, though single readings can be large; an effect the other way counts as inactive or inconclusive.

SMILES | HT1080 IDH1KD tx | IL-1B inflam inh | TDP1 cell CPT | TDP1 cell noCPT | HT1080-NT tox
COc1ccc(CCn2c(N3CCN(C)CC3)nc3c2c(=O)[nH]c(=O)n3C)cc1 | . | . | . | . | .
NS(=O)(=O)c1ccc(CNC(=O)c2ccc(Cl)c([N+](=O)[O-])c2)cc1 | . | ? | ? | ? | .
Cc1cn([C@H]2C[C@H](O)[C@@H](CNCc3cc(Cl)ccc3OCc3ccc(Cl)cc3)O2)c(=O)[nH]c1=O | . | / | ? | ? | .
Cc1ccc(-n2c(O)c(C=Nc3ccc4c(c3)OCO4)c3ccccc3c2=O)cc1C | . | . | 7.31µM | ? | .
COc1ccc(C(CNC(=O)Cc2ccccc2Cl)N2CCCCC2)cc1 (stereo unspecified) | . | -52 | . | . | .
CCC1CCCCN1Cc1ccc(CNC(=O)CCc2nnc3ccc(N4CCCCC4)nn23)o1 (stereo unspecified) | . | ? | . | . | .
O=C(CCC1CCCC1)NNC(=O)c1ccc(F)cc1 | . | . | . | . | .
COCc1[nH]nc2c1C(c1ccnc3ccccc13)C(C#N)=C(N)O2 (stereo unspecified) | . | . | 18µM | 9.2µM | .
COc1ccc(-c2cc(NC(C)=O)c3ncc(-c4ccc(OC)c(OC)c4)n3c2)cc1OC | ? | . | 18.4µM | 14.6µM | ?
CC(=O)c1c(C(C)=O)c(C)n(NC(=O)c2ccccc2Cl)c1C | . | . | . | . | .
O=C(Nc1ccccc1N1CCOCC1)c1ccc([N+](=O)[O-])cc1 | . | . | . | . | .
CC1(C)S[C@@H]2[C@H](NC(=O)[C@H](NC(=O)N3CCN(S(C)(=O)=O)C3=O)c3ccccc3)C(=O)N2[C@H]1C(=O)O | / | / | . | . | /
COc1ccc(NC(=O)CN(C)C(=O)Cc2n[nH]c(=O)c3ccccc23)cc1 | . | . | 9.2µM | . | .
CCc1ccc(NC(=O)N2CCCCCC2)cc1 | . | ? | . | . | .
CCOC(=O)CCSc1nnc(-c2cccnc2)n1-c1ccccc1OC | . | . | . | . | .
CCN(CC(=O)Nc1ccccc1OC)C(=O)c1ccc(N(C)S(=O)(=O)c2ccc(C)cc2)cc1 | . | . | 15µM | 16µM | .
c1ccc(-c2nnc3sc(-c4csc5c4CCCC5)nn23)cc1 | . | . | 20.6µM | ? | .
N#C/C(=C\c1ccc(N2CCOCC2)o1)C(=O)NCCc1ccccc1 | . | -51.3 | ? | ? | .
COc1cc(-c2noc(-c3ccc(NCCc4ccccc4)c([N+](=O)[O-])c3)n2)cc(OC)c1OC | / | / | 5.2µM | 4.1µM | /
COc1cccc(OC(=O)N2CCOCC2)c1 | . | . | . | . | .
N#C/C(=C\c1ccc(N2CCCC2)c([N+](=O)[O-])c1)c1nc2ccccc2[nH]1 | . | . | . | . | .
COc1ccc(CN2CCN(Cc3ccon3)CC2CCO)c(C)c1C (stereo unspecified) | . | . | . | . | .
CN(CCO)c1cc(Sc2nc3ccccc3s2)c2nonc2c1[N+](=O)[O-] | 5.01µM | . | 2.06µM | 1.84µM | 6.31µM
COc1ccc(C2=C(C)C(=O)N(Cc3ccc(C(=O)Nc4ccc(F)cc4C)cc3)S2(=O)=O)cc1 | / | / | 3.26µM | 3.66µM | /
